Experimental data reported in PubChem BioAssay (NCI).
The panel holds about 79,000 compounds, 15% with a hit somewhere; the sample as a whole holds those more often. No stated cut-off is given here; in the data, active means growth inhibition above about 70%; inactive means the rest.

Legend:
[1] = NCI Yeast Anticancer Drug Screen. Data for the rad50 strain (AID 155);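 further: 0% = growth of vehicle-only cultures of the same strain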; conditions: S. cerevisiae rad50 strain growth inhibition; at 50.0 µM; stronger effect = higher value
Procedure, shortened: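 Vehicle-treated cultures provide the reference for the growth inhibition reported for compound-exposed, repair-deficient yeast.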

[2] = NCI Yeast Anticancer Drug Screen. Data for the mec2-1 strain (AID 157); conditions: S. cerevisiae mec2-1 strain, at 50.0 µM, stronger effect = higher value
Procedure, shortened: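 Using mec2-1 yeast: add compound, measure growth, express inhibition versus vehicle-treated cultures.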

[3] = NCI Yeast Anticancer Drug Screen. Data for the sgs1 mgt1 strain (AID 161);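 further: 0% = growth of cultures given vehicle only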; conditions: S. cerevisiae sgs1 mgt1 strain, at 50.0 µM, stronger effect = higher value
Procedure, shortened: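 Yeast cells carrying a defined DNA-repair defect were exposed to test compounds. Growth inhibition was measured relative to vehicle-treated controls.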

[4] = NCI Yeast Anticancer Drug Screen. Data for the cln2 rad14 strain (AID 165);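 further: 0% = growth equal to vehicle treated cultures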; conditions: S. cerevisiae cln2 rad14 strain, at 50.0 µM, stronger effect = higher value
Procedure, shortened: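 Yeast strain cln2 rad14, bearing defects in cell cycle control and DNA repair, serves as the test system; values reflect growth inhibition compared with vehicle.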

[5] = NCI Yeast Anticancer Drug Screen. Data for the mlh1 rad18 strain (AID 175); conditions: S. cerevisiae mlh1 rad18 strain growth inhibition; at 50.0 µM; stronger effect = higher value
Procedure, shortened: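 Steps: expose repair-defective yeast to compound; measure growth; express inhibition against vehicle-treated controls.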

[6] = NCI Yeast Anticancer Drug Screen. Data for the bub3 strain (AID 167); conditions: S. cerevisiae bub3 mutant strain, at 50.0 µM, stronger effect = higher value
Procedure, shortened: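 Mutant yeast screening strain plus compound; vehicle-treated cultures serve as the 0% inhibition reference.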

Measured: growth inhibition

CSc1nsc(N)n1
inactive: [1] -13.3% | [2] 2.5% | [3] -4.2% | [4] -26.9% | [5] 20.7%

Cc1cc(Cc2ccccc2)c(O)c(Cc2ccccc2)c1
inactive: [1] 50.1% | [2] 3.3% | [3] 32% | [4] 38% | [5] 42.7%

CCC(=O)Oc1ccc2ccccc2c1
inactive: [1] 49.4% | [2] 32.8% | [3] 28.5% | [4] 14.8% | [5] 29.8%

Oc1cccc(CNC2CCCCC2)c1
inactive: [1] 3.5% | [2] 0.25% | [3] -0.6% | [4] 10.2% | [5] 9.15%

CC(=O)[C@@]1(O)CC[C@H]2[C@@H]3CC[C@@H]4CC(=O)CC[C@]4(C)[C@H]3[C@@H](O)C[C@@]21C
inactive: [1] -19.9% | [3] -3% | [4] -51.6% | [6] 11.1% | [5] -13.5%

S=c1nc2[nH]c3ccccc3c2n[nH]1
inactive: [1] 8.45% | [3] -5.65% | [4] -7.3% | [6] -8.95% | [5] 6.45%

O=[N+]([O-])c1c(Cl)ncnc1Cl
inactive: [1] -52.5% | [3] -56.8% | [4] -13.4% | [6] -48.1% | [5] -16.2%

C#CCSc1nnnn1-c1ccccc1
inactive: [1] -0.6% | [3] 22.2% | [4] 19.4% | [6] 15.8% | [5] 12.4%

C=C1SC(=Nc2c(C)cccc2C)N(c2nc(Cl)nc(Cl)n2)C12CCCCC2
inactive: [1] 21% | [3] 11.2% | [4] 19.1% | [5] 14.1%

COC(C(=O)C(O)C(C)O)C1Cc2cc3cc(OC4CC(OC5CC(O)C(O)C(C)O5)C(O)C(C)O4)c(C)c(O)c3c(O)c2C(=O)C1OC1CC(OC2CC(O)C(OC3CC(C)(O)C(O)C(C)O3)C(C)O2)C(O)C(C)O1 (centres undefined)
inactive: [1] -6.6% | [3] -12.5% | [4] 6.95% | [5] 11.8%

O=C(CCCl)OCCOc1ccccc1
inactive: [1] -9.85% | [3] -15.1% | [4] 21.9% | [6] -18.5% | [5] 6.55%

C1Cc2onc(-c3noc4c3CCC4)c2C1
inactive: [1] -11.2% | [3] -15.2% | [4] 22.6% | [6] -14.2% | [5] -14.6%

C=CCC(OC(C)=O)c1ccc(OC)c(OC)c1 (centres undefined)
inactive: [1] 11.3% | [3] 14.7% | [4] -13.9% | [6] 8.7% | [5] 9.5%

O=C(NCc1ccccc1)/C(=C/c1ccccc1)NC(=O)c1ccccc1
inactive: [1] -33.1% | [3] -33.9% | [4] -7.2% | [6] -12.3% | [5] -42.5%

CC1(C)CCC(C)(C)NC(=S)N1
inactive: [1] 13.3% | [3] 21.2% | [4] 1.9% | [6] 13.5% | [5] 11.1%

COC1OC(COC(C)=O)C(OC(C)=O)C(OC(C)=O)C1OC(C)=O (centres undefined)
inactive: [1] 10.7% | [3] 47.2% | [4] -28.6% | [6] 2.05% | [5] 13.2%

OCC1OC(n2ccc3c2ncn2ncnc32)C(O)C1O (centres undefined)
inactive: [2] 3.45% | [3] -10.4% | [4] -15.3% | [6] -37.6% | [5] -47.8%

CC(=O)c1cccs1
inactive: [1] -9.65% | [3] 15.1% | [4] -20.1% | [6] -3.35% | [5] 6.7%

CCOC(=O)C1(N)CCCCC1
inactive: [2] 0.45% | [3] 11.1% | [4] -9.85% | [6] 13% | [5] 11.8%

Cn1c(=O)c2[nH]c(CC(=O)O)nc2n(C)c1=O
inactive: [1] 29.5% | [3] 33.8% | [4] 22.8% | [6] 0.85% | [5] 24.1%

NS(=O)(=O)c1cc(=O)[nH]c(=O)[nH]1
inactive: [1] -12.2% | [3] -0.5% | [4] -4% | [5] 3.4%

CCCCNC(=O)c1ccc(OCC)cc1
inactive: [1] 12.2% | [3] 33.3% | [4] -16.4% | [6] -8.85% | [5] -0.1%

Cc1cc2nc(C)c(C)nc2cc1C
inactive: [1] -20.5% | [3] -27.2% | [4] 7.75% | [6] -25.7% | [5] -20.4%

Nc1nc(N)nc(N2CCCCC2)n1
inactive: [1] -23.3% | [3] -16.4% | [4] -41.2% | [5] -19.9%

CC(=O)C1C(=O)C(=O)N(c2ccc(Cl)c(Cl)c2)C1=O (centres undefined)
inactive: [1] -22.1% | [3] -2.35% | [4] -14.4% | [6] -9.5% | [5] -24.9%

CC(C)NC(=O)OCc1c(COC(=O)NC(C)C)c(-c2ccc(Cl)cc2)n2c1CCC2
inactive: [1] -29.6% | [3] -26.1% | [4] 9.25% | [6] -6.75% | [5] -24.4%

O=C(c1ccc(Cl)cc1)N1CCCCC1
inactive: [1] 1.05% | [3] -17.6% | [4] -0.65% | [6] -7.15% | [5] -5.8%

Nc1c(O)c(S(=O)(=O)O)c(O)c2c1C(=O)c1ccccc1C2=O
inactive: [1] 27.4% | [3] 31.1% | [4] 30.9% | [6] 34.9% | [5] 33.6%

O=C1NC(=O)/C(=C\c2ccncc2)N1
inactive: [1] 28.9% | [3] -0.3% | [4] 9.3% | [6] -19.8% | [5] -56.5%

OC(CCN1CCCCC1)(c1ccccc1)c1ccccc1
inactive: [1] -29.6% | [3] -41.5% | [4] 16.4% | [6] -20.2% | [5] -18.4%

OC(CBr)CCBr (centres undefined)
inactive: [1] -28.7% | [3] -39.6% | [4] 3.45% | [6] -32.1% | [5] -32%

CCN1CCCC(N2c3ccccc3Sc3ccccc32)C1 (centres undefined)
inactive: [1] -9.15% | [3] 8% | [4] -58.8% | [6] 8.5% | [5] -4%

C=CC(=O)OC1CCC(C(C)(C)CC)CC1 (centres undefined)
inactive: [1] 39.9% | [3] -12.9% | [4] -22.7% | [6] -8.15% | [5] -18.5%

Cc1c(Cl)cccc1NC(=S)NC(=O)c1ccccc1
inactive: [1] 23.7% | [3] 14.8% | [4] 0.4% | [6] 35.4% | [5] 18.1%

Cn1c(=O)[nH]c2ccccc2c1=O
inactive: [1] -1% | [3] -2.1% | [4] 0.7% | [5] 5.05%

CC(=O)c1ccc(C)cc1
inactive: [1] -1.75% | [3] -28.8% | [4] -2.8% | [6] -36% | [5] -11.6%

CC(CCC#N)(CCC#N)C(=O)c1ccccc1
inactive: [1] 28.6% | [3] 25.1% | [4] -38.3% | [6] -4.75% | [5] 7.65%

NCCCN1CCCC1=O
inactive: [1] -20.1% | [3] -14.8% | [4] 1.8% | [6] -23.3% | [5] -15.1%

N#CCCN1C(=O)CCC1C(=O)O (centres undefined)
inactive: [1] 7.75% | [3] 10.1% | [4] -6.15% | [6] -3.1% | [5] 13.3%

O=C(NC(=S)N1CC=CCC1)c1ccccc1
inactive: [1] 13.5% | [3] 26.4% | [4] -1.95% | [6] 45.5% | [5] 21.3%

CCC1CCC(C)NC1 (centres undefined)
inactive: [1] 26.4% | [3] 17.2% | [4] 23.6% | [6] -7.05% | [5] 21.8%

CCOC(=O)/C(O)=C(\C=N\C(=S)Nc1ccc(Cl)c(Cl)c1)C(=O)OCC
inactive: [2] 11.2% | [3] 38.5% | [4] 6.65% | [5] 50.6%

COc1c(CNC(=O)CCl)cc2[nH]c(C)cc2c1CNC(=O)CCl
inactive: [2] 4.95% | [3] 17.3% | [4] 2.2% | [6] 9.7% | [5] -25.9%

CC(=O)O[C@H]1CC[C@]2(C)C3=C(C(=O)C[C@H]2C1(C)C)[C@]1(C)CC[C@H]([C@H](C)CCC(=O)O)[C@@]1(C)CC3=O
inactive: [2] -8.05% | [3] 33.2% | [4] 3.5% | [6] 2.05% | [5] 0.4%

O=C(OCC1CCCO1)c1ccc([N+](=O)[O-])cc1 (centres undefined)
inactive: [2] 21.6% | [3] 12.9% | [4] 9.7% | [6] 30.9% | [5] 12.3%

N=C(N)c1nn(C2OC(CO)C(O)C2O)c2nc[nH]c(=O)c12 (centres undefined)
inactive: [2] -9.5% | [3] 10.2% | [4] 17.6% | [6] 5.7% | [5] 27.1%

CC(=O)c1cc(O)ccc1O
inactive: [2] -10.1% | [3] 10.3% | [4] -11.1% | [6] -2.6% | [5] 1.8%

O=C(O)c1ccc(OCc2ccccc2)cc1
inactive: [2] 11.2% | [3] 38% | [4] -1.85% | [6] -28.1% | [5] 19.9%

Cn1c2ccccc2c2nnc(NCCCCO)nc21
inactive: [2] 18.3% | [3] 19.1% | [4] 24.8% | [6] 19.6% | [5] 41.2%

CC(=O)OC/C(C)=C\CC(C)COC(C)=O (centres undefined)
inactive: [2] 3.35% | [3] 14.4% | [4] 2.4% | [6] -18.6% | [5] -0.75%
